Data taken from ChEMBL document CHEMBL2218924, “A broad activity screen in support of a chemogenomic map for kinase signalling research and drug discovery” (Biochem J, 2013).

molecular target: Protein-tyrosine kinase 6 (Homo sapiens) (UniProt Q13882); details: at 10 µM
Sequence (Q13882 whole entry, looked up): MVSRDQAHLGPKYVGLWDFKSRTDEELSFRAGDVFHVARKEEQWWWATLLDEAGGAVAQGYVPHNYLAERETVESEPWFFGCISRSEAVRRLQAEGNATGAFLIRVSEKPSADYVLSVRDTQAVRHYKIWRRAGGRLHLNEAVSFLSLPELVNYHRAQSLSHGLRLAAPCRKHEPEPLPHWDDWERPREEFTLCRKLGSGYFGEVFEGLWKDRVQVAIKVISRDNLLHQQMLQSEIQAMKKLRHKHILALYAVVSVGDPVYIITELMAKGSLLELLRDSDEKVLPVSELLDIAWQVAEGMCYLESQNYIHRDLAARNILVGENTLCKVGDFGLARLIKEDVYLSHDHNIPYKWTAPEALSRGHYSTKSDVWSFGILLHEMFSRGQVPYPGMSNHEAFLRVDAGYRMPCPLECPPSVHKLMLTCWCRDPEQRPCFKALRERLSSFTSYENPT

Compared with `CCN(CC)CCCCN1c2ccccc2Oc2ccc(Cl)cc21`, `COc1ccc(S(=O)(=O)N(CCO)c2ccccc2CN(C)C/C=C/c2ccc(Cl)cc2)cc1` is lower in residual activity: 108% for the first, 88% for the second.

First: O=[N+]([O-])c1ccc(-c2nc(-c3ccc(F)cc3)c(-c3ccncc3)[nH]2)cc1
Second: c1ccc2c(-c3ccncc3)c[nH]c2c1
The residual activity of the first is lower: 31% for the first, 75% for the second.

Going from `Cc1ccc(S(=O)(=O)/C=C/C#N)cc1` to `Nc1nc(Nc2ccc(S(N)(=O)=O)cc2)nn1C(=S)Nc1c(F)cccc1F`, the residual activity falls from 106% to 8%.

Going from `COc1cc2ncnc(Nc3ccc(NC(=O)c4ccccc4)cc3)c2cc1OC` to `COc1cc2ncnc(N3CCN(C(=O)Nc4ccc(Oc5ccccc5)cc4)CC3)c2cc1OC`, the residual activity rises from 10% to 98%.

Compared with `Cc1nc2cc3nc(-c4cccs4)cnc3cc2n1C`, `Cc1cc2ncc(-c3ccccc3)nc2cc1C` is higher in residual activity: 98% for the first, 101% for the second.

First: CC(C)n1cnc2/c(=N/c3cccc(Cl)c3)nc(NCCO)[nH]c21
Second: Nc1cccc(-c2cc3c(Oc4cccc(O)c4)ncnc3[nH]2)c1
The residual activity of the first is higher: 100% for the first, 0% for the second.

First: Cc1cc(Nc2nc(-c3ccccc3)nc3ccccc23)n[nH]1
Second: c1ccc(-c2n[nH]cc2-c2ccnc3ccccc23)nc1
The residual activity of the first is lower: 4% for the first, 37% for the second.

Going from `Cc1cccc(-c2[nH]c(C(C)(C)C)nc2-c2ccc3c(c2)OCO3)n1` to `COc1ccc(OC)c2c(=S)c3ccccc3[nH]c12`, the residual activity rises from 102% to 104%.

Going from `O=C(Nc1cccc(Nc2nccc(Nc3cccc(C(F)(F)F)c3)n2)c1)C1CC1` to `O=C(Nc1cccc(Nc2cc(Nc3cccc(C(F)(F)F)c3)ncn2)c1)C1CC1`, the residual activity rises from 46% to 94%.

Going from `O=C1Nc2cc(Br)ccc2/C1=C1/Nc2ccccc2/C1=N\O` to `O=C1NC(=O)c2c1c1c3ccccc3[nH]c1c1[nH]c3cc(Br)ccc3c21`, the residual activity falls from 102% to 100%.

First: O=C1Nc2ccc(Br)cc2/C1=C\c1cc2c([nH]1)CCCC2
Second: COc1ccc(C(=O)Nc2sc3c(c2C(N)=O)CCCC3)cc1OC
The residual activity of the first is lower: 107% for the first, 114% for the second.

Compared with `CO[C@@H]1[C@H](N(C)C(=O)c2ccccc2)C[C@H]2O[C@]1(C)n1c3ccccc3c3c4c(c5c6ccccc6n2c5c31)C(=O)NC4`, `Oc1n[nH]c2nnc(-c3c(-c4ccccc4)nn4ccccc34)cc12` is lower in residual activity: 93% for the first, 87% for the second.

First: CC(=O)c1ccc(N2CCOCC2)cc1O
Second: O=Nc1c(-c2c(O)[nH]c3ccccc23)[nH]c2ccccc12
The residual activity of the first is higher: 107% for the first, 23% for the second.

First: CO[C@H]1[C@@H](OC)C[C@H](C)[C@@H](OC)C2=CC(=O)C=C(NC(=O)/C(C)=C/C=C/[C@H](OC)[C@@H](OC(N)=O)/C(C)=C/[C@@H]1C)C2=O
Second: O=C1NC(=O)c2cc(Nc3ccc(F)cc3)c(Nc3ccc(F)cc3)cc21
The residual activity of the first is higher: 106% for the first, 48% for the second.

molecular target: Tyrosine-protein kinase BTK (Homo sapiens) (UniProt Q06187); details: at 1 µM
Sequence (Q06187 whole entry): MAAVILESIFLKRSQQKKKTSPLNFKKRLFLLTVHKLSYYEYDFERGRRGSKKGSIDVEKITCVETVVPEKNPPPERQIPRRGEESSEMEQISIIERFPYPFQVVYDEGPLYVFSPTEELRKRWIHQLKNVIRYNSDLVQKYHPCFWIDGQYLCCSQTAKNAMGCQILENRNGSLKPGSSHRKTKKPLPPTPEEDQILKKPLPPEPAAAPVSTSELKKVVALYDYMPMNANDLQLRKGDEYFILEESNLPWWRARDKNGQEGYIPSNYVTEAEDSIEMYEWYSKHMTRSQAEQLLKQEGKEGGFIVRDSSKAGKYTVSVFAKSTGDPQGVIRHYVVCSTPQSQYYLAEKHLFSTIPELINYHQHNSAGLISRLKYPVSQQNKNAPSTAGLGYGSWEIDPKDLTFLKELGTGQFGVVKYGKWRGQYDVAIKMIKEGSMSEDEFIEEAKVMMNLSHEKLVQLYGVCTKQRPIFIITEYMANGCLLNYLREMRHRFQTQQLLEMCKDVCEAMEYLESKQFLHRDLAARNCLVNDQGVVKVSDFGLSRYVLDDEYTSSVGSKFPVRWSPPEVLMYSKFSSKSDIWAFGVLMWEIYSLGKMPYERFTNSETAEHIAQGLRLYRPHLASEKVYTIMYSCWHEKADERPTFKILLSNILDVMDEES

Compared with `CCN(CC)CCCCN1c2ccccc2Oc2ccc(Cl)cc21`, `Cn1nc2c3c(cccc31)C(=O)c1ccccc1-2` is higher in residual activity: 78% for the first, 94% for the second.

Compared with `O=[N+]([O-])c1ccc(-c2nc(-c3ccc(F)cc3)c(-c3ccncc3)[nH]2)cc1`, `c1ccc2c(-c3ccncc3)c[nH]c2c1` is higher in residual activity: 91% for the first, 99% for the second.

Going from `Cc1ccc(S(=O)(=O)/C=C/C#N)cc1` to `N#CC(C#N)=C(N)/C(C#N)=C/c1ccc(O)cc1`, the residual activity falls from 98% to 94%.

Going from `COc1cc2ncnc(Nc3ccc(NC(=O)c4ccccc4)cc3)c2cc1OC` to `COc1cc2ncnc(N3CCN(C(=O)Nc4ccc(Oc5ccccc5)cc4)CC3)c2cc1OC`, the residual activity rises from 90% to 92%.

Compared with `Cc1nc2cc3nc(-c4cccs4)cnc3cc2n1C`, `Cc1cc2ncc(-c3ccccc3)nc2cc1C` is higher in residual activity: 93% for the first, 94% for the second.

Compared with `CC(C)n1cnc2/c(=N/c3cccc(Cl)c3)nc(NCCO)[nH]c21`, `Nc1cccc(-c2cc3c(Oc4cccc(O)c4)ncnc3[nH]2)c1` is lower in residual activity: 72% for the first, 21% for the second.

Going from `Cc1cc(Nc2nc(-c3ccccc3)nc3ccccc23)n[nH]1` to `c1ccc(-c2n[nH]cc2-c2ccnc3ccccc23)nc1`, the residual activity rises from 19% to 102%.

First: N#Cc1cnc2cnc(NCc3cccnc3)cc2c1Nc1ccc(F)c(Cl)c1
Second: O=C(Nc1cccc(Nc2nccc(Nc3cccc(C(F)(F)F)c3)n2)c1)C1CC1
The residual activity of the first is higher: 70% for the first, 53% for the second.

Going from `O=C1Nc2cc(Br)ccc2/C1=C1/Nc2ccccc2/C1=N\O` to `O=C1NC(=O)c2c1c1c3ccccc3[nH]c1c1[nH]c3cc(Br)ccc3c21`, the residual activity rises from 1% to 79%.

Compared with `COc1ccc(OC)c2c(=S)c3ccccc3[nH]c12`, `O=Nc1c(-c2c(O)[nH]c3ccccc23)[nH]c2ccccc12` is lower in residual activity: 96% for the first, 31% for the second.

Going from `O=C(Nc1cccc(Nc2cc(Nc3cccc(C(F)(F)F)c3)ncn2)c1)C1CC1` to `O=C1NC(=O)c2cc(Nc3ccc(F)cc3)c(Nc3ccc(F)cc3)cc21`, the residual activity falls from 99% to 86%.

First: N#CCCc1ccc2c(c1)-c1[nH]c3ccc([N+](=O)[O-])cc3c1CC(=O)N2
Second: CO[C@@H]1[C@H](N(C)C(=O)c2ccccc2)C[C@H]2O[C@]1(C)n1c3ccccc3c3c4c(c5c6ccccc6n2c5c31)C(=O)NC4
The residual activity of the first is higher: 79% for the first, 60% for the second.

Compared with `Nc1nc(Nc2ccc(S(N)(=O)=O)cc2)nn1C(=S)Nc1c(F)cccc1F`, `Oc1n[nH]c2nnc(-c3c(-c4ccccc4)nn4ccccc34)cc12` is lower in residual activity: 79% for the first, 78% for the second.

Going from `CC(=O)c1ccc(N2CCOCC2)cc1O` to `COc1ccc(C(=O)Nc2sc3c(c2C(N)=O)CCCC3)cc1OC`, the residual activity falls from 91% to 84%.

`CO[C@H]1[C@@H](OC)C[C@H](C)[C@@H](OC)C2=CC(=O)C=C(NC(=O)/C(C)=C/C=C/[C@H](OC)[C@@H](OC(N)=O)/C(C)=C/[C@@H]1C)C2=O` was tested, and the residual activity was 83%.
